The list is not random: actives were taken first. Their share in the collection is about 19%.
TDP1 cell noCPT = qHTS for Inhibitors of human tyrosyl-DNA phosphodiesterase 1 (TDP1): qHTS in cells in absence of CPT; DT40 Tdp1-/- hTDP1 cells, no CPT, ATP luminescence, 48 h; Potency, µM (highest dose often 46.2 µM), hits mostly inhibitors; hit rate 15% among 420,000; AID 686978, 2013; also: nearly all actives have a fitted effect of over 55% in size
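DT40 Tdp1-/-;hTDP1 cells, no CPT (DMSO vehicle only), 400 cells/well; compounds pin-transferred; ≥48 hr, 37 °C; CellTiter-Glo 30 min RT dark, luminescence read.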
HT1080 IDH1KD tx = toxicity to HT-1080 IDH1 knockdown cells (counter line) | Potency, µM (highest dose often 46.1 µM), hits mostly cytotoxic | HT-1080 IDH1 knockdown viability, ATP luminescence, 48 h | hit rate 2% among 360,000
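After a 2 h attachment period, IDH1KD HT-1080 cells took pin-transferred compound for 48 h at 37 °C; ATP-based luminescence after 10 min room-temperature reagent incubation reported viability.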
IL-1B inflam inh = inflammasome signaling inhibition, IL-1 beta readout | THP-1 LPS/ATP IL-1B secretion, AlphaLISA, 16 h; active compounds read low | activity change, % at 57.5 µM | hit rate 4.7% among 360,000 | AID 743279; in the data active = activity change below about -50%; inconclusive = mostly about -30% to -49%
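THP-1 cells pretreated 1 hr with compounds (up to 57.5 uM final), then stimulated with LPS (250 ng/mL final) plus ATP (1.25 mM final); secreted IL-1B measured by AlphaLISA after 16 hr, decreased signal indicating inhibition.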
HT1080-NT tox = kills 2HG-producing HT-1080-NT fibrosarcoma cells. HT-1080-NT fibrosarcoma viability, CellTiter-Glo ATP luminescence, 48 h. Potency, µM (top dose mostly 46.1 µM), actives largely listed as cytotoxic. hit rate 1.6% among 360,000;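 also: NT is the 2HG producing partner of a matched IDH1 knockdown line; nearly all actives have a fitted effect of over 55% in size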
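750 cells/well, RPMI + 5% FBS; 2 h settle, compound pin-transfer, 48 h at 37 degrees C. CellTiter-Glo 10 min RT, luminescence. Normalized to DMSO and media-only wells.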
TDP1 cell CPT = growth inhibition of DT40 Tdp1-/-;hTDP1 cells with camptothecin (screen for TDP1 inhibitors) | Potency, µM (top dose mostly 46.2 µM), actives largely listed as inhibitors | AID 686979 | chicken DT40 Tdp1-/-;hTDP1 cells + 20 nM CPT, ATP luminescence, 48 h | hit rate 12% among 420,000; also: nearly all actives have a fitted effect of over 55% in size
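Cell growth measured by CellTiter-Glo luminescence after a minimum 48 h, 37 C compound exposure with 20 nM CPT in Tdp1-knockout DT40 cells stably expressing hTDP1, seeded 400/well; qHTS titration format.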
A number is an active result; n = inactive; u = inconclusive; x = not tested or not shown; [ ] = another dose, or the depositor's remark. Unless noted, calls follow the shape of the dose curve; as a rule, active = well fitted curve in the direction sought with a large enough effect; inconclusive = small, poorly fitted or top-dose-only effect, or another doubt; inactive = no such curve, though single readings can be large; an effect the other way counts as inactive or inconclusive.

SMILES | TDP1 cell noCPT | HT1080 IDH1KD tx | IL-1B inflam inh | HT1080-NT tox | TDP1 cell CPT
CCc1cc2ccc(C)cc2nc1SCC(=O)Nc1c[nH]c(=O)[nH]c1=O | u | n | n | n | n
CCC1(c2ccccc2)NC(=O)N(CC(=O)N(C)CC(=O)Nc2ccc(F)c(F)c2F)C1=O (stereo not drawn) | n | n | n | n | n
CCN1CCN(c2ccc(S(=O)(=O)N3CCOCC3)cc2NC(=O)COc2ccc(F)cc2Cl)CC1 | n | n | n | n | u
COCCNC(=O)c1cccc2c(-c3cccc(C(N)=O)c3)coc12 | u | n | n | n | u
Cc1ccccc1OC1CCN(C(=O)C2CCC(=O)N(C3CCCC3)C2)CC1 (stereo not drawn) | 15µM | n | n | u | u
COc1ccc(C(=O)NCC2Cc3cc(C)cc(-c4nc5ccccc5s4)c3O2)c(OC)c1OC (stereo not drawn) | n | x | x | x | n[9.04 µM]
CCOc1ccc(S(=O)(=O)Nc2ccc3c(c2)c(C(C)=O)c(C)n3S(=O)(=O)c2ccc(OCC)cc2)cc1 | 5.17µM | x | x | x | 20.6µM
NS(=O)(=O)c1ccc(NC(=O)CSC2CCCCC2)cc1 | 29.1µM | n | n | n | 16.4µM
O=C(Cc1cn(-c2ccccc2)nc1-c1ccccc1)N1CCCCC1 | u | n | n | u | u
CCOC(=O)[C@]12CCC=C1N(Cc1ccco1)C(=O)[C@H](CC(=O)N1CCN(C(=O)c3ccco3)CC1)C2 | n | n | n | n | n
OCCN1CCN(CC(O)COc2ccc(-c3ccccc3)cc2)CC1 (stereo not drawn) | u | n | n | n | u
COc1ccc(COC[C@H](C)[C@H](O)[C@@H](C)[C@H]2OC(=O)[C@@H]2C)cc1 | n | n | n | n | n
COCCCn1c(=N)c(C(=O)NC2CCCC2)cc2c(=O)n3ccccc3nc21 | n | x | x | x | n
CC(C)CCOCC(O)CCC(=O)NNC(=S)Nc1ccccc1 (stereo not drawn) | n | n | n | n | n
Cc1ccccc1NC(=O)Cn1c(=O)n(Cc2ccc3c(c2)OCO3)c(=O)c2ccccc21 | 16.4µM | x | x | x | n
COc1ccc(Nc2oc(COc3ccccc3F)nc2C#N)cc1 | 13µM | n | n | n | u
CN(CCC(=O)Nc1ccc(Cl)cc1)Cc1ccccc1 | u | 15µM | n | 21µM | n
COc1cc(NC(=O)C2CCN(C(=O)c3sc4nc[nH]c(=O)c4c3C)CC2)cc(OC)c1OC | n | x | x | x | n
Cc1ccc(CS(=O)(=O)Cc2ccc(C(=O)NCc3cccs3)o2)cc1 | n | n | n | n | 18µM
CCN(CC)CC(O)c1ccc2ccc3ccc(O)cc3c2c1 (stereo not drawn) | u | n | -61 | n | u
Cc1ccc(NC(=O)c2cccc(NC(=O)/C=C/c3ccco3)c2)cc1C | u | n | n | n | u
Cc1cc2c(cc1C)-c1c(ssc1=Nc1ccc(S(N)(=O)=O)cc1)C(C)(C)N2 | 16µM | u | n | u | u
CNC(=O)C1(c2ccccc2)CCCCC1 | n | n | n | n | n
Cc1ccc2nc(NC(=O)c3ccco3)sc2c1 | 8.2µM | n | n | n | u
CSc1ccccc1C(=O)NCCS(=O)(=O)N1CCN(c2ccc(F)cc2)CC1 | u | n | n | n | u
SMILES | TDP1 cell noCPT | HT1080 IDH1KD tx | IL-1B inflam inh | HT1080-NT tox | TDP1 cell CPT
Cc1cc(OCc2cc(C(=O)NC(C)c3cnn(C)c3)no2)cc(C)c1Cl (stereo not drawn) | 16µM | n | n | n | 18µM
COc1ccc(Cc2c(-c3cccc(Cl)c3)nc3ccc(Cl)cn23)c(C)c1 | u | n | n | n | 26µM
CCOC(=O)c1cccc(NC(=O)C2CCN(S(=O)(=O)c3cn(C)cn3)CC2)c1 | n | x | x | x | n
Cc1cc(=O)[nH]c(-n2ncc(C#N)c2N)n1 | n | n | n | n | n
Cc1ccc2nc3c(cc(C(=O)NCCN4CCOCC4)c(=N)n3CCCN3CCOCC3)c(=O)n2c1 | n | n | n | n | n
CC(C)(C)C1CCNC(=O)CC1 (stereo not drawn) | n | n | n | n | n
CC(C)(C)[C@H]1C=C(C(=O)N2CCN(Cc3ccc4c(c3)OCO4)CC2)O[C@@H](OCCCCO)C1 | n | n | u | n | u
CCOC(=O)c1cnc2cc(-c3ccc(OCC)cc3)nn2c1-c1ccccc1 | 8.2µM | x | x | x | 15µM
COc1cccc(Oc2cncnc2-c2ccc(OC)cc2O)c1 | n | n | n | n | n
CCN1CCN(c2ccc(NC(=O)c3ccc4c(c3)OCCO4)cc2C)CC1 | n | n | u | n | n
CCOC(=O)c1c(C)[nH]c(CCC(=O)Nc2cc(Cl)ccc2OC)c1C | 20.6µM | x | x | x | 18.4µM
O=C(Nc1ccc(Br)cc1)c1cc(S(=O)(=O)NC2CCCC2)ccc1F | 21µM | x | x | x | 23µM
CCOc1ccc(CNC(=O)c2cnc3c(C)cccn3c2=O)cc1 | n | x | x | x | n
Cc1ccc(NS(=O)(=O)c2ccc3c(c2)n(C)c(=O)n3C)cc1C | 20.6µM | n | n | n | 16.4µM
COC(=O)c1sccc1NC(=O)COc1ccc(F)cc1Cl | n | n | n | n | n
O=C(N/C(=C/c1cccc(Br)c1)C(=O)N1CCCCC1)c1ccco1 | u | n | u | n | u
CC(=O)Nc1nc(NC(=O)/C=C/c2ccccc2)n(-c2ccccc2)n1 | 8.2µM | u | n | n | 11.6µM
CCc1nn2c(=O)c(S(=O)(=O)Nc3cccc(F)c3)c(C)nc2s1 | n | n | n | n | n
Cc1cc(OCc2cc(C(=O)N3CCC(Oc4cccnc4)CC3)no2)cc(C)c1Cl | 15µM | u | -62 | n | 13µM
COc1ccc2c(c1)c(=O)c(C(=O)c1ccc(C)c(C)c1)cn2CC(=O)Nc1ccc2c(c1)OCCO2 | u | x | x | x | n
COc1ccc(C(O)c2nc(-c3cccc(F)c3)cs2)cc1 (stereo not drawn) | u | n | -93 | n | 16µM
Cc1ccc(C(=O)Nc2ccc3nccnc3c2)cc1 | 16µM | n | n | n | u
Nc1cc(S(=O)(=O)c2ccc(N3CCCCC3)c(N)c2)ccc1N1CCCCC1 | 12µM | u | n | n | 9.2µM
CCC(C(=O)N1CCOCC1)n1nc(C)c2sc3ccccc3c2c1=O (stereo not drawn) | n | n | n | n | n
CN1c2ccsc2C(O)=C(C(=O)Nc2ccccc2)S1(=O)=O | u | n | n | n | u
NC(=O)c1ccccc1NC(=S)NC(=O)CCc1ccccc1 | 2.59µM | 3.26µM | n | 3.26µM | 3.66µM
COc1ccc(-c2[nH]ncc2C(=O)NCc2ccccc2C)cc1 | n | x | x | x | n
